Assay results: PubChem BioAssay (EPA / NIEHS)
Values joined by “and” are separate entries in the source; they are usually repeats but may differ in a detail not shown here. Equal entries are not always repeated. Inconclusive results are not listed. Some compounds were tested as several samples or in several runs, with calls that do not always agree. Active and inactive are the calls of the source. How the source made its calls, unless noted: active means hit-call score of the fitted dose curve at least 0.9, where 1 is the maximum; inactive means score below 0.9.

Experiments:
[1] = read-out: NAD(P)H dehydrogenase [quinone] 1 (NQO1), NQO1 (gene 1728); experiment: LTEA_HepaRG_NQO1: Life Technologies and Expression Analysis (LTEA) Assay for NAD(P)H dehydrogenase [quinone] 1 (NQO1) using HepaRG (AID 2283526); conditions: mRNA level, 48 h; actives raise or lower the signal
Summary of the method: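 HepaRG, 48 h post-plating → serum-free induction medium → test chemical 48 h (duplicate, 100 uM top, half-log x8, 0.5% DMSO) → RNA isolation → qRT-PCR, ACTB/GAPDH/POLR2A normalization; bidirectional curve fit vs DMSO baseline.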

[2] = read-out: Nuclear factor erythroid 2-related factor 2 (Homo sapiens) (UniProt Q16236); experiment: LTEA_HepaRG_NFE2L2: Life Technologies and Expression Analysis (LTEA) Assay for Nuclear factor erythroid 2-related factor 2 (NFE2L2) Transcription Factor using HepaRG (AID 2283527); conditions: mRNA level, 48 h; actives raise or lower the signal
Summary of the method: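 Transcript level of NFE2L2 is the read-out, measured by microfluidic TaqMan qRT-PCR and normalized to three housekeeping genes. Human HepaRG cultures received test chemical for 48 h at up to 100 uM in half-log steps. Gain or loss of signal is fitted relative to 0.5% DMSO.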

[3] = read-out: succinate dehydrogenase complex iron sulfur subunit B (SDHB), SDHB (gene 6390); experiment: LTEA_HepaRG_SDHB: Life Technologies and Expression Analysis (LTEA) Assay for succinate dehydrogenase complex iron sulfur subunit B (SDHB) using HepaRG (AID 2283528); conditions: mRNA level, 48 h; actives raise or lower the signal
Summary of the method: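 Readout is SDHB transcript level by qRT-PCR, normalised to three housekeeping genes and fitted bidirectionally against 0.5% DMSO vehicle. Human HepaRG cells were treated for 48 h at up to 100 uM.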

[4] = read-out: Signal transducer and activator of transcription 3 (Homo sapiens) (UniProt P40763); experiment: LTEA_HepaRG_STAT3: Life Technologies and Expression Analysis (LTEA) Assay for Signal transducer and activator of transcription (STAT3) using HepaRG (AID 2283529); conditions: mRNA level, 48 h; actives raise or lower the signal
Summary of the method: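 Read-out is STAT3 mRNA level by qRT-PCR, normalized to three housekeeping genes, in human HepaRG liver cells treated for 48 h. Concentrations ran from 100 uM downward in half-log steps; curves were fitted for gain or loss relative to 0.5% DMSO.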

[5] = read-out: solute carrier (SLCO1B1), SLCO1B1 (gene 10599); experiment: LTEA_HepaRG_SLCO1B1: Life Technologies and Expression Analysis (LTEA) Assay for solute carrier (SLCO1B1) using HepaRG (AID 2283530); conditions: mRNA level, 48 h; actives raise or lower the signal
Summary of the method: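 Differentiated human HepaRG cells were exposed for 48 h in serum-free induction medium to eight half-log concentrations, top 100 uM, in 0.5% DMSO. SLCO1B1 mRNA was measured by qRT-PCR, normalized to ACTB, GAPDH and POLR2A, and fitted bidirectionally against DMSO.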

[6] = read-out: sulfotransferase 2A1 (SULT2A1), SULT2A1 (gene 6822); experiment: LTEA_HepaRG_SULT2A1: Life Technologies and Expression Analysis (LTEA) Assay for sulfotransferase 2A1 (SULT2A1) using HepaRG (AID 2283531); conditions: mRNA level, 48 h; actives raise or lower the signal
Summary of the method: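 HepaRG human liver cells, 48 h exposure in serum-free induction medium to 8 half-log concentrations topping at 100 µM (0.5% DMSO), duplicate wells. SULT2A1 mRNA measured by TaqMan qRT-PCR, normalized to ACTB/GAPDH/POLR2A; bidirectional fit against DMSO.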

[7] = read-out: Transforming Growth Factor (TGFA), TGFA (gene 7039); experiment: LTEA_HepaRG_TGFA: Life Technologies and Expression Analysis (LTEA) Assay for Transforming Growth Factor (TGFA) using HepaRG (AID 2283532); conditions: mRNA level, 48 h; actives raise or lower the signal
Summary of the method: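 HepaRG (human liver line), 48 h exposure, 8 conc. half-log down from 100 uM, 0.5% DMSO vehicle, duplicates; serum-free induction medium. TGFA mRNA by TaqMan qRT-PCR, ACTB/GAPDH/POLR2A normalization; gain/loss fit vs DMSO.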

[8] = read-out: Transforming Growth Factor (TGFB1), TGFB1 (gene 7040); experiment: LTEA_HepaRG_TGFB1: Life Technologies and Expression Analysis (LTEA) Assay for Transforming Growth Factor (TGFB1) Transporter using HepaRG (AID 2283533); conditions: mRNA level, 48 h; actives raise or lower the signal
Summary of the method: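 Differentiated HepaRG cells exposed 48 hr in serum-free induction medium to eight half-log concentrations up to 100 uM (0.5% DMSO), duplicate; TGFB1 mRNA by TaqMan qRT-PCR normalised to ACTB, GAPDH, POLR2A; bidirectional fit against DMSO.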

[9] = read-out: TIMP1, TIMP1 (gene 7076); experiment: LTEA_HepaRG_TIMP1: Life Technologies and Expression Analysis (LTEA) Assay for TIMP1 using HepaRG (AID 2283534); conditions: mRNA level, 48 h; actives raise or lower the signal;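 further: TaqMan qRT-PCR signal normalized to ACTB GAPDH and POLR2A housekeeping genes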
Summary of the method: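 Differentiated HepaRG cells exposed 48 h in serum-free induction medium, duplicates, eight half-log concentrations from 100 uM in 0.5% DMSO. TIMP1 mRNA by qRT-PCR normalized to ACTB, GAPDH, POLR2A; bidirectional fitting against DMSO.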

[10] = read-out: Tumor necrosis factor receptor 1 (TNFRSF1A), TNFRSF1A (gene 7132); experiment: LTEA_HepaRG_TNFRSF1A: Life Technologies and Expression Analysis (LTEA) Assay for Tumor necrosis factor receptor 1 (TNFRSF1A) using HepaRG (AID 2283535); conditions: mRNA level, 48 h; actives raise or lower the signal
Summary of the method: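 Differentiated HepaRG cells in serum-free induction medium, exposed 48 h in duplicate to 8 half-log concentrations up to 100 uM in 0.5% DMSO. TNFRSF1A mRNA by Fluidigm TaqMan qRT-PCR, normalized to ACTB, GAPDH, POLR2A; bidirectional fit.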

[11] = read-out: Thyroid Hormone Responsive (THRSP), THRSP (gene 7069); experiment: LTEA_HepaRG_THRSP: Life Technologies and Expression Analysis (LTEA) Assay for Thyroid Hormone Responsive (THRSP) using HepaRG (AID 2283536); conditions: mRNA level, 48 h; actives raise or lower the signal
Summary of the method: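 mRNA induction or loss relative to 0.5% DMSO vehicle was fitted bidirectionally across an eight-point curve whose highest exposure was 100 uM. Human HepaRG liver cells received chemicals in duplicate over 48 h before RNA extraction.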

[12] = read-out: Cellular tumor antigen p53 (Homo sapiens) (UniProt P04637); experiment: LTEA_HepaRG_TP53: Life Technologies and Expression Analysis (LTEA) Assay for Tumor Protein P53 (TP53) using HepaRG (AID 2283537); conditions: mRNA level, 48 h; actives raise or lower the signal
Summary of the method: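 Read-out is TP53 transcript level by microfluidic qRT-PCR, normalised to three housekeeping genes and fitted bidirectionally against DMSO. Human HepaRG cells received compounds for 48 h, highest concentration 100 uM.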

[13] = read-out: UDP glucuronosyltransferase (UGT1A1), UGT1A1 (gene 54658); experiment: LTEA_HepaRG_UGT1A1: Life Technologies and Expression Analysis (LTEA) Assay for UDP glucuronosyltransferase (UGT1A1) using HepaRG (AID 2283538); conditions: mRNA level, 48 h; actives raise or lower the signal
Summary of the method: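 Readout is UGT1A1 transcript level by qRT-PCR, normalized to three housekeeping genes, after 48 h chemical treatment of HepaRG cells. Concentrations ran from 100 uM down in half-log steps with 0.5% DMSO, and gain or loss relative to DMSO was fitted.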

[14] = read-out: UDP glucuronosyltransferase (UGT1A6), UGT1A6 (gene 54578); experiment: LTEA_HepaRG_UGT1A6: Life Technologies and Expression Analysis (LTEA) Assay for UDP glucuronosyltransferase (UGT1A6) using HepaRG (AID 2283539); conditions: mRNA level, 48 h; actives raise or lower the signal
Summary of the method: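 Differentiated HepaRG cells, ~100,000/well, were exposed for 48 h in serum-free induction medium with 0.5% DMSO to 8-point half-log series topping at 100 uM, in duplicate. mRNA measured by Fluidigm TaqMan qRT-PCR, normalized to ACTB, GAPDH and POLR2A.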

[15] = read-out: X-box binding protein 1 (XBP1), XBP1 (gene 7494); experiment: LTEA_HepaRG_XBP1: Life Technologies and Expression Analysis (LTEA) Assay for X-box binding protein 1 (XBP1) using HepaRG (AID 2283540); conditions: mRNA level, 48 h; actives raise or lower the signal
Summary of the method: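 Differentiated human HepaRG cells in serum-free induction medium exposed 48 h in duplicate to eight half-log concentrations up to 100 uM in 0.5% DMSO. XBP1 mRNA measured by Fluidigm TaqMan qRT-PCR, normalized to ACTB, GAPDH, POLR2A; bidirectional fitting against DMSO.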

[16] = LTEA_HepaRG_LDH_cytotoxicity: Cytotoxicity Assessment in the Life Technologies and Expression Analysis (LTEA) Assay (AID 2283563; active means hit-call score of the fitted dose curve at least 0.9, where 1 is the maximum)
Summary of the method: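 Differentiated HepaRG cells in serum-free induction medium, exposed 48 h in duplicate to 8 half-log concentrations up to 100 uM in 0.5% DMSO. Cytotoxicity from LDH measured in spent medium, fit relative to DMSO.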

[17] = TOX21_p53_BLA_p2_viability: Viability Assessment in the Tox21 HCT-116 p53 Agonism Beta-lactamase Assay, Phase 2 (AID 2283591; active means hit-call score of the fitted dose curve at least 0.9, where 1 is the maximum;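 further: compound exposure lasted 16 h at 37 °C; actives lower the ATP signal meaning cytotoxicity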)
Summary of the method: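 Cytotoxicity readout: CellTiter-Glo ATP luminescence, 30 min at room temperature, after the beta-lactamase read. Cells were HCT116 exposed 16 h at 37C to compounds pin-transferred at 217-fold dilution from DMSO stocks.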

[18] = TOX21_p53_BLA_p3_viability: Viability Assessment in the Tox21 HCT-116 p53 Agonism Beta-lactamase Assay, Phase 3 (AID 2283593; active means hit-call score of the fitted dose curve at least 0.9, where 1 is the maximum;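 further: cells exposed to compound for 16 h before reading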)
Summary of the method: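 Cellular ATP was quantified by CellTiter-Glo luminescence, read after 30 min at room temperature. Beforehand, HCT116 cells (4000/well) received compound 5 h post-seeding, 217-fold diluted from DMSO, then incubated 16 h at 37C.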

[19] = ATG_XTT_Cytotoxicity: Cytotoxicity Assessment in the Attagene TRANS-FACTORIAL HepG2 Assay (AID 2283584; active means hit-call score of the fitted dose curve at least 0.9, where 1 is the maximum)
Summary of the method: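 HepG2 cells transiently transfected with GAL4-UAS multiple reporter units, dosed 24 h; cytotoxicity read by XTT as loss of signal versus DMSO baseline.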

[20] = target: Cellular tumor antigen p53 (Homo sapiens) (UniProt P04637); experiment: TOX21_p53_BLA_p2_ratio: Tox21 HCT-116 p53 Agonism Beta-lactamase Assay, Ratio, Phase 2 (AID 2283592; active means hit-call score of the fitted dose curve at least 0.9, where 1 is the maximum)
Summary of the method: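 HCT-116 cells with p53-responsive beta-lactamase reporter, 4000 cells/well, preincubated 5 h, then compound in DMSO (217-fold dilution) for 16 h at 37C. CCF4-AM substrate 2 h at room temperature; 460/530 nm emission ratio fitted upward versus DMSO.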

Measured: AC50

Sequence of Nuclear factor erythroid 2-related factor 2 (Homo sapiens) (Q16236 whole entry, looked up): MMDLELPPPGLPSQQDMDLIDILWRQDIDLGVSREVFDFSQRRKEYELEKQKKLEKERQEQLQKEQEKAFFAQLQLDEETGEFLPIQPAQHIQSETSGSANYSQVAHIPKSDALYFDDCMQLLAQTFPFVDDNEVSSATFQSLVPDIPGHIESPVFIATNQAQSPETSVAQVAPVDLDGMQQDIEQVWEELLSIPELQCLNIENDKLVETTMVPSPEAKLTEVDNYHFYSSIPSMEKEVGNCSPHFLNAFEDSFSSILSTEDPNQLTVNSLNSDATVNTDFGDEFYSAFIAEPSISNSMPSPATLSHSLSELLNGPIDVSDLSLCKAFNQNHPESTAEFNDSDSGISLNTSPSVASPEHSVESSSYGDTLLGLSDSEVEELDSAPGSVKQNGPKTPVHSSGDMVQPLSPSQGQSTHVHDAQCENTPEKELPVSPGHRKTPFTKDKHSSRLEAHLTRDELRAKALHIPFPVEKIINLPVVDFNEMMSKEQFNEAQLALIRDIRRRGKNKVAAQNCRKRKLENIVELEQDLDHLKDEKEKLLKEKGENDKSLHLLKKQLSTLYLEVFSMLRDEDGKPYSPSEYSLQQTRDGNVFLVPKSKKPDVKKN
Sequence of Cellular tumor antigen p53 (Homo sapiens) (P04637 whole entry, looked up): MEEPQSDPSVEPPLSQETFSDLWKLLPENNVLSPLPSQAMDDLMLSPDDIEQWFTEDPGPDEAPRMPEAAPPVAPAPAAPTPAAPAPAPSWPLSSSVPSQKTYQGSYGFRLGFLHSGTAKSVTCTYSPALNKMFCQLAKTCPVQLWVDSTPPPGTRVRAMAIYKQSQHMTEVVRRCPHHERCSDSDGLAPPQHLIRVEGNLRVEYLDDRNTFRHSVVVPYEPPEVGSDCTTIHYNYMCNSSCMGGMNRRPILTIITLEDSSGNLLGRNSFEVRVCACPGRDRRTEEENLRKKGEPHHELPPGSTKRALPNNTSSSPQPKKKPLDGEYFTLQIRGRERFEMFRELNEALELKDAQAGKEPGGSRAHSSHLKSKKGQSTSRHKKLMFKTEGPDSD
Sequence of Signal transducer and activator of transcription 3 (Homo sapiens) (P40763 whole entry, looked up): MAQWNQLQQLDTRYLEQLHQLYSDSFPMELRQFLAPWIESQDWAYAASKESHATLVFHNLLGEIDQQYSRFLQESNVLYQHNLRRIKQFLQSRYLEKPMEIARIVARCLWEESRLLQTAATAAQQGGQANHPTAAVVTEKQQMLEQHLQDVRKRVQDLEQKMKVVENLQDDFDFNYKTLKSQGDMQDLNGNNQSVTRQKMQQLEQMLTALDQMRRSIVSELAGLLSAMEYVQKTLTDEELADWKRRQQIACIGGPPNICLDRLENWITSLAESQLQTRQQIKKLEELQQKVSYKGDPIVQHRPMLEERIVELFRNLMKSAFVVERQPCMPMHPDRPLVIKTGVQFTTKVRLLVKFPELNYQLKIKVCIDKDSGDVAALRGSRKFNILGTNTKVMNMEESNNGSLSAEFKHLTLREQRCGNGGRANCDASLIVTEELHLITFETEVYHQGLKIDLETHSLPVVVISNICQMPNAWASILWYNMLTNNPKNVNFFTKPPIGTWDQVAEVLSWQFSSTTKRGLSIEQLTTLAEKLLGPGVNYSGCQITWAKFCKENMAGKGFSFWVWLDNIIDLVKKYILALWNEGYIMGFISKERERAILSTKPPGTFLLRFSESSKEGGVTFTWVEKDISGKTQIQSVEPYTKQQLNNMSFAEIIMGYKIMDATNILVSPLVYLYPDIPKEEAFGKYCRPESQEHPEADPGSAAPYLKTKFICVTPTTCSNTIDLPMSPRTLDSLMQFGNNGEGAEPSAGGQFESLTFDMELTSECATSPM

Oc1ccccc1Cl
not listed: [19] | [20]
inactive: all other assays above

ClC1=C(Cl)C2(Cl)C3C(Cl)C=CC3C1(Cl)C2(Cl)Cl (centres undefined)
active: [2] 8.87 µM | [12] 14.1 µM | [13] 2.86 µM | [17] 85.9 µM | [18] 46.1 µM and 69.6 µM
inactive: [1] | [3] | [5] | [6] | [7] | [8] | [9] | [10] | [11] | [14] | [15] | [16] | [19] | [17]

Cc1ccc(N)cc1
not listed: [17] | [18] | [19]
inactive: all other assays above
